TDP1 cell noCPT: qHTS for Inhibitors of human tyrosyl-DNA phosphodiesterase 1 (TDP1): qHTS in cells in absence of CPT | AID 686978, 2013 | DT40 Tdp1-/- hTDP1 cells, no CPT, ATP luminescence, 48 h | actives 15% (n = 420,000) | Potency, µM (highest dose often 46.2 µM), for inactives: at the highest dose activity change, negative = growth inhibition, usual class: inhibitors; also: potency is read from the fitted curve at half-maximal effect; nearly all actives have a fitted effect of over 55% in size
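A cellular qHTS used chicken DT40 cells lacking endogenous Tdp1 but carrying stably transfected human TDP1. Compounds were applied without camptothecin, and cell growth kinetics were judged by ATP-dependent luminescence after ≥48 hr.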
LDHA block: LDHA (human) enzyme inhibition; P00338; purified LDHA, NADH/diaphorase-resazurin fluorescence; active compounds read low; activity change, % (values are at about 110 or 230 µM); actives 0.15% (n = 480,000); in the data active = activity change below about -30%; inconclusive = mostly about -25% to -30%;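 also: plate controls were DMSO wells for no effect and wells without enzyme for full effect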
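Enzyme activity of human lactate dehydrogenase 5 (2 nM; 0.06 mM NADH, 0.2 mM pyruvate, 5 min, RT) is measured via a resazurin/diaphorase fluorescence readout of residual NADH.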
TDP1 cell CPT: DT40-hTDP1 cell growth loss with CPT. Potency, µM (doses to about 46.2 µM), without a hit: top-dose activity change, negative = growth inhibition, usual class: inhibitors. actives 12% (n = 420,000). chicken DT40 Tdp1-/-;hTDP1 cells + 20 nM CPT, ATP luminescence, 48 h; also: potency is read from the fitted curve at half-maximal effect; nearly all actives have a fitted effect of over 55% in size
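Cell growth measured by CellTiter-Glo luminescence after a minimum 48 h, 37 C compound exposure with 20 nM CPT in Tdp1-knockout DT40 cells stably expressing hTDP1, seeded 400/well; qHTS titration format.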
RORgamma inh: ROR gamma (mouse) transcription inhibition; actives 5.4% (n = 310,000); Drosophila S2 Gal4-RORgamma UAS-luciferase reporter, 20 h; P51450; Potency, µM (doses to about 53.6 µM), inactives show at the top dose activity change, negative = inhibition, actives largely listed as inhibitors; also: potency is read from the fitted curve at half-maximal effect; nearly all actives have a fitted effect of over 60% in size
Target sequence (P51450 whole entry, looked up, the tested form may be a part): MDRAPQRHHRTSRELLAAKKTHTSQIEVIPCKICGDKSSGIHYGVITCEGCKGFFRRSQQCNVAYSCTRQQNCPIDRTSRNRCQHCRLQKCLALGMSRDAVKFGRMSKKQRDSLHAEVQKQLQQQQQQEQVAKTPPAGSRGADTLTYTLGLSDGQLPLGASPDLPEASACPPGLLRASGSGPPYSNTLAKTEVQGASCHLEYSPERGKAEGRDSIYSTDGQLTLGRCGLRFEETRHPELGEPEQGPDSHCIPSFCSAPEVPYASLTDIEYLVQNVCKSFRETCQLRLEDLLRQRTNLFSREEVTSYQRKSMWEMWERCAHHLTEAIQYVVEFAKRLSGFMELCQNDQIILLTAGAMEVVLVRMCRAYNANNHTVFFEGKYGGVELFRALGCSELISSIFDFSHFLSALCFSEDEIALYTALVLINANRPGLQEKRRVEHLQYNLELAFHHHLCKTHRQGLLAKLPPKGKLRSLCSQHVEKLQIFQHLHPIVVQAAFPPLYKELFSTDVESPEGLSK
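A Gal4/UAS one-hybrid system in insect cells: metallothionein-promoter Gal4–ROR gamma fusion plus Photinus luciferase reporter. Copper sulfate 700 uM final, 20 hr ambient incubation, luminescent detection after 10 min with reagent.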
VP16 counter: counter-screen for ROR gamma inhibitors: Gal4-VP16 reporter. Potency, µM (titrated, usually from 53.6 µM), for the others: at the highest dose activity, negative = inhibition, hits mostly inhibitors. actives 3.5% (n = 310,000). Drosophila S2 Gal4-VP16 UAS-luciferase, luminescence, 20 h;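 also: Gal4-VP16 expression switched on by copper sulfate through the metallothionein promoter; potency is read from the fitted curve at half-maximal effect; nearly all actives have a fitted effect of over 50% in size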
IL-1B inflam inh: inhibitors of inflammasome signaling (IL-1 beta secretion). actives 4.7% (n = 360,000). AID 743279. activity change, % at 57.5 µM. THP-1 LPS/ATP IL-1B secretion, AlphaLISA, 16 h; active compounds read low; in the data active = activity change below about -50%; inconclusive = mostly about -30% to -49%
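THP-1 cells pretreated 1 hr with compounds (up to 57.5 uM final), then stimulated with LPS (250 ng/mL final) plus ATP (1.25 mM final); secreted IL-1B measured by AlphaLISA after 16 hr, decreased signal indicating inhibition.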
An asterisk follows results filed as active; ? = inconclusive; . = not tested or not shown; [ ] = another dose, or the depositor's remark. Compounds with a hit are over-represented: about 18% of the library has one in this group of screens. Unless noted, calls follow the shape of the dose curve; as a rule, active = well fitted curve in the direction sought with a large enough effect; inconclusive = small, poorly fitted or top-dose-only effect, or another doubt; inactive = no such curve, though single readings can be large; an effect the other way counts as inactive or inconclusive. Unless noted, % is scaled to controls: 0 for no effect and ±100 for the full control effect.

SMILES	TDP1 cell noCPT	LDHA block	TDP1 cell CPT	RORgamma inh	VP16 counter	IL-1B inflam inh
COc1ccc(C2C(Oc3ccccc3)C(=O)N2c2cc(C)ccc2C)cc1OC (stereo not given)	-4%	-2	0%	-16%	-10%	?
CC(=O)Nc1nonc1-c1nc2ccccc2n1N(C(C)=O)C(C)=O	-13%	-21	-15%	26%	6%	-8
COc1ccc(F)cc1CN(C)CC(=O)N1c2ccccc2NC(=O)CC1C (stereo not given)	.	20	.	.	.	.
Brc1ccc(C2=Nn3c(nnc3-c3n[nH]c4c3CCC4)SC2)cc1	0.92µM*	-3	0.92µM*	-20%	-4%	-16
O=C(Oc1cc(=O)oc2c1c(=O)n1c3c(cccc23)CC1)c1ccc(F)cc1	23µM*	8	-26%	-22%	0%	.
O=C1c2ccccc2C(c2c[nH]c3ccccc23)N1CCc1ccccc1 (stereo not given)	.	11	.	.	.	.
CCOc1ccc(S(=O)(=O)N2CCN(c3nc(-c4ccccc4)nc4ccccc34)CC2)cc1	-16%	-6	5%	.	.	.
CCCC(=O)N1CCN(c2nc3ccccc3s2)CC1	-30%	-12	?	?	?	8
CCOC(=O)[C@]12CCC=C1N(CCC1=CCCCC1)C(=O)[C@H](CC(=O)NCc1cccc(C(F)(F)F)c1)C2	21µM*	-2	?	.	.	-21
Fc1ccc(COc2cccc(CNCc3ccncc3)c2)cc1	8.2µM*	4	?	?	?	-11
CCCn1nc(C(=O)N(CC)c2ccccc2C)c2ccccc2c1=O	.	5	.	.	.	.
CC1CCN(c2oc(COc3ccc(F)cc3)nc2C#N)CC1	.	0	.	.	.	.
O=C(NCc1ccco1)c1cc(-c2ccco2)on1	?	-9	23µM*	35%	-29%	-20
O=C(c1ccc(Cl)cc1)C(CN1CCCCCC1)c1ccccc1 (stereo not given)	.	-2	.	.	.	.
c1ccc(-c2cccc(N3CCC4(CCNCC4)CC3)c2)cc1	8.2µM*	.	9.2µM*	?	-20%	.
CSc1cccc(NC(=S)Nc2ccc(F)cc2)c1	?	-6	23µM*	?	?	-2
COc1ccc(NC(=O)CCNS(=O)(=O)c2ccc3c(c2)CC(C)N3C(C)=O)cc1 (stereo not given)	1%	-13	-5%	9%	-5%	-1
CCOC(=O)c1[nH]c(C)c(CCC(=O)N2CCN(c3cccc(OC)c3)CC2)c1C	?	0	?	.	.	.
COc1ccc(C/C(C#N)=C\Nc2cccc(C(F)(F)F)c2)cc1	.	-1	.	.	.	.
Cc1nc(NC(=O)c2cccc(OCC(C)C)c2)ccc1Br	.	3	.	.	.	.
COc1cccc(C2=CC(c3ccccc3)n3nnnc3N2)c1 (stereo not given)	3.7µM*	-6	5.8µM*	?	35µM*	7
C/C(=N/NC(=O)c1ccc(C)nc1)c1ccc2c(c1)CCCC2	23µM*	-4	15µM*	?	6%	65
Cc1ccccc1Nc1ncnc(N)n1	-2%	-3	2%	43%	-5%	-11
CN(Cc1cccc2ccccc12)C(=O)Cc1cccc2cccnc12	.	-2	.	.	.	.
CCOC(=O)Cc1ccc(NC(=O)Nc2nnc(N(C)Cc3ccccc3)s2)cc1	.	0	.	.	.	.
SMILES	TDP1 cell noCPT	LDHA block	TDP1 cell CPT	RORgamma inh	VP16 counter	IL-1B inflam inh
COCCn1c(-n2nc(C)cc2C)nc2c1c(=O)n(Cc1ccc(F)cc1)c(=O)n2C	.	-5	.	.	.	.
O=C(NC(=S)Nc1c(Cl)ccc2nsnc12)c1ccccc1F	-7%	4	-13%	1.4µM*	-12%	-20
CCOc1ccccc1/C=N/n1c(COc2ccccc2)n[nH]c1=S	-12%	-5	-14%	4.5µM*	?	50
Cc1c(Cl)cccc1NC(=O)CCN1C(=O)c2ccccc2Sc2ncccc21	?	-5	?	.	.	.
CCOC(=O)N1CCN(C(=O)C2CCN(C(=O)c3ccccc3C)CC2)CC1	1µM*	-3	0.92µM*	.	.	-103*
COc1ccc(-c2nc3c(=O)n(C)c(=O)nc-3n(C)n2)cc1	0.45µM*	22	0.089µM*	.	.	.
Cc1ccc(NC(=O)CCCc2nnc3n(C)c(=O)c4sccc4n23)cc1F	?	-5	?	.	.	.
O=C1C2C3C=CC([C@@H]2C(=O)N1Cc1cccnc1)C31CC1 (stereo not given in full)	-2%	-4	-13%	8%	-5%	-5
COc1cccc(-c2ccc3c(c2)O[C@@H](CN(C)Cc2cncnc2)[C@@H](C)CN([C@H](C)CO)S3(=O)=O)c1	9.2µM*	-5	23µM*	.	.	1
O=c1cc(N2CCN(c3ccc(F)cc3)CC2)[nH]c(=O)n1-c1cccc(Br)c1	18µM*	-1	10µM*	.	.	.
Cn1c(SCC(=O)c2ccc3c(c2)OCCCO3)nnc1-c1ccc(F)cc1	.	14	.	.	.	.
CC(=O)/C(=N\Nc1ccccc1Cl)Sc1cccc2cccnc12	-92%	-7	?	2.8µM*	4.5µM*	-16
COc1ccc(NC(=O)COc2nsnc2N2CCOCC2)c(OC)c1	-10%	-5	-26%	1%	6%	4
COc1cc(CN(CC2CCCO2)C(=O)COc2ccc(Cl)cc2Cl)cc(OC)c1OC (stereo not given)	.	2	.	.	.	.
C=Cc1ccc(Cn2c(SCC(=O)N3CCN(c4ccc(F)cc4)CC3)nc3ccccc32)cc1	?	-3	23µM*	.	.	.
CCCC(C)NC(=O)CN1CCN(c2oc(-c3ccco3)nc2C#N)CC1 (stereo not given)	.	-13	.	.	.	.
N#CCCN1CCN(C(C(=O)O)c2cn(CCC(=O)O)c3ccc(Br)cc23)CC1 (stereo not given)	.	0	.	.	.	.
CCOc1cccc2c(C)nc(Nc3nc(C)c(Cc4ccc(C)cc4)c(=O)[nH]3)nc12	.	-2	.	.	.	.
CC1CCC(Nc2ccnc3cc(Cl)ccc23)CC1 (stereo not given)	.	4	.	.	.	.
Cc1ccc(-c2cn3nc(N4CCC(C(=O)NCc5ccc(OC(C)C)cc5)CC4)sc3n2)cc1	.	3	.	.	.	.
O=C(CCCCCCCC(=O)NNC(=O)c1ccc(Cl)cc1)NNC(=O)c1ccc(Cl)cc1	.	-4	.	.	.	.
Cc1ccc(NC(=O)c2cc(NC(=O)c3ccco3)ccc2N2CCOCC2)cc1	16µM*	-15	?	-37%	-12%	-26
COc1cc(Cl)c(C)cc1Nc1c2c(nc3ccccc13)CCC2	1.5µM*	3	2.1µM*	.	.	.
COc1ccc(/C=C/C(=O)NC2CC2)cc1	.	-1	.	.	.	.
COc1ccc(CN2CCC(C(=O)c3ccc(Cl)cc3)CC2)cc1	16µM*	-2	23µM*	23%[1.91 µM]	-9%	-27

Screening data (PubChem BioAssay)
